About 2,000 (36%) of roughly 5,500 compounds were called active. Roughly 18% stayed inconclusive and do not appear here. No stated cut-off is given here; in the data, active means normalized growth mostly below about 0.91 (no sharp cut-off); inconclusive means no clear call, values can overlap the other calls; inactive means mostly above about 0.92. The list shows a part of the results.
Experiment: chemical genetic growth profiling, strain panel (AID 1159580);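 further: tested at 20 µM; growth read once vehicle control cultures reached saturation at 30 °C; 1 = growth at the plate median or of vehicle wells; lower values mean less growth of the strain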
Conditions: growth OD

Measured: normalized growth

CC(=O)O[C@H]1C(=O)[C@@]2(C)C([C@H](OC(=O)c3ccccc3)[C@]3(O)C[C@H](OC(=O)[C@H](O)[C@@H](NC(=O)c4ccccc4)c4ccccc4)C(C)=C1C3(C)C)[C@]1(OC(C)=O)CO[C@@H]1C[C@@H]2O (stereo partly specified)
active: S. cerevisiae deletion strains, locus YKL009W, strain mrt4, hits give low values 0.636 | S. cerevisiae deletion strains, locus YKL068W, hits give low values 0.781 | S. cerevisiae deletion strains, locus YKL085W, strain MDH1 (second series), hits give low values 0.884 | S. cerevisiae deletion strains, locus YKL085W, strain MDH1, hits give low values 0.884 | S. cerevisiae deletion strains, locus YLR418C, strain cdc73, hits give low values 1.25 [resistant] | S. cerevisiae deletion strains, locus YML124C, strain tub3, hits give low values 1.11 [resistant] | S. cerevisiae deletion strains, locus YMR078C, strain ctf18, hits give low values 1.1 [resistant] | S. cerevisiae deletion strains, locus YMR223W, strain ubp8, hits give low values 1.12 [resistant] | S. cerevisiae deletion strains, locus YNL248C, strain rpa49, hits give low values 0.783 | S. cerevisiae deletion strains, locus YNR052C, strain pop2, hits give low values 1.09 [resistant] | S. cerevisiae deletion strains, locus YOR136W, strain idh2, hits give low values 1.1 [resistant] | S. cerevisiae deletion strains, locus YOR144C, strain elg1, hits give low values 1.1 [resistant] | S. cerevisiae deletion strains, locus YPR167C, strain met16, hits give low values 1.08 [resistant]
inactive: S. cerevisiae deletion strains, locus YJR066W, strain TOR1, hits give low values 0.943 | S. cerevisiae deletion strains, locus YJR075W, strain HOC1, hits give low values 1.04 | S. cerevisiae deletion strains, locus YKL160W, strain elf1, hits give low values 1.01 | S. cerevisiae deletion strains, locus YKL190W, strain CNB1, hits give low values 1.02 | S. cerevisiae deletion strains, locus YKR026C, strain gcn3, hits give low values 0.999 | S. cerevisiae deletion strains, locus YKR091W, strain srl3, hits give low values 1 | S. cerevisiae deletion strains, locus YLL001W, strain dnm1, hits give low values 1.05 | S. cerevisiae deletion strains, locus YLL026W, hits give low values 0.993 | S. cerevisiae deletion strains, locus YLL041C, strain sdh2, hits give low values 0.979 | S. cerevisiae deletion strains, locus YLR027C, strain aat2, hits give low values 0.97 | S. cerevisiae deletion strains, locus YLR039C, strain RIC1, hits give low values 1.06 | S. cerevisiae deletion strains, locus YLR058C, strain SHM2, hits give low values 1.03 | S. cerevisiae deletion strains, locus YLR102C, strain apc9, hits give low values 1.03 | S. cerevisiae deletion strains, locus YLR113W, strain HOG1, hits give low values 0.945 | S. cerevisiae deletion strains, locus YLR221C, strain rsa3, hits give low values 1.03 | S. cerevisiae deletion strains, locus YLR258W, strain gsy2, hits give low values 0.997 | S. cerevisiae deletion strains, locus YLR262C, strain YPT6 (second series), hits give low values 1.02 | S. cerevisiae deletion strains, locus YLR262C, strain YPT6, hits give low values 1.15 | S. cerevisiae deletion strains, locus YLR268W, strain sec22, hits give low values 1.06 | S. cerevisiae deletion strains, locus YLR320W, strain mms22, hits give low values 1.01 | S. cerevisiae deletion strains, locus YLR330W, strain CHS5, hits give low values 1.03 | S. cerevisiae deletion strains, locus YLR342W, strain FKS1 (second series), hits give low values 1.06 | S. cerevisiae deletion strains, locus YLR342W, strain FKS1, hits give low values 1 | S. cerevisiae deletion strains, locus YLR357W, strain rsc2, hits give low values 1 | S. cerevisiae deletion strains, locus YLR370C, strain arc18, hits give low values 1.02 | S. cerevisiae deletion strains, locus YLR371W, strain rom2, hits give low values 1.03 | S. cerevisiae deletion strains, locus YLR384C, strain iki3, hits give low values 0.982 | S. cerevisiae deletion strains, locus YML016C, strain PPZ1, hits give low values 1.03 | S. cerevisiae deletion strains, locus YML032C, strain rad52, hits give low values 1.05 | S. cerevisiae deletion strains, locus YML120C, strain ndi1, hits give low values 1.02 | S. cerevisiae deletion strains, locus YMR058W, strain fet3, hits give low values 0.968 | S. cerevisiae deletion strains, locus YMR125W, strain sto1, hits give low values 1.01 | S. cerevisiae deletion strains, locus YMR129W, hits give low values 0.987 | S. cerevisiae deletion strains, locus YMR205C, strain PFK2, hits give low values 1.02 | S. cerevisiae deletion strains, locus YMR231W, strain pep5, hits give low values 0.983 | S. cerevisiae deletion strains, locus YMR263W, strain SAP30, hits give low values 1.06 | S. cerevisiae deletion strains, locus YMR307W, strain GAS1, hits give low values 1.09 | S. cerevisiae deletion strains, locus YNL067W, strain RPL9B, hits give low values 1.02 | S. cerevisiae deletion strains, locus YNL071W, strain lat1, hits give low values 0.972 | S. cerevisiae deletion strains, locus YNL128W, strain TEP1, hits give low values 1.05 | S. cerevisiae deletion strains, locus YNL153C, strain GIM3, hits give low values 1.03 | S. cerevisiae deletion strains, locus YNL183C, strain NPR1, hits give low values 0.952 | S. cerevisiae deletion strains, locus YNL209W, strain ssb2, hits give low values 1.01 | S. cerevisiae deletion strains, locus YNL233W, strain BNI4, hits give low values 1.02 | S. cerevisiae deletion strains, locus YNL250W, strain rad50, hits give low values 0.921 | S. cerevisiae deletion strains, locus YNL271C, strain bni1, hits give low values 1 | S. cerevisiae deletion strains, locus YNL298W, strain CLA4, hits give low values 0.941 | S. cerevisiae deletion strains, locus YNL307C, strain MCK1, hits give low values 1.03 | S. cerevisiae deletion strains, locus YNL322C, strain KRE1 (second series), hits give low values 0.986 | S. cerevisiae deletion strains, locus YNL322C, strain KRE1, hits give low values 1.03 | S. cerevisiae deletion strains, locus YNR049C, strain mso1, hits give low values 1 | S. cerevisiae deletion strains, locus YOL006C, strain TOP1, hits give low values 1.01 | S. cerevisiae deletion strains, locus YOL012C, strain htz1 2.06 | S. cerevisiae deletion strains, locus YOL147C, strain pex11, hits give low values 1.05 | S. cerevisiae deletion strains, locus YOR001W, strain rrp6, hits give low values 0.902 | S. cerevisiae deletion strains, locus YOR061W, strain CKA2, hits give low values 1.03 | S. cerevisiae deletion strains, locus YOR069W, strain VPS5, hits give low values 1.02 | S. cerevisiae deletion strains, locus YOR070C, strain gyp1, hits give low values 0.995 | S. cerevisiae deletion strains, locus YOR080W, strain dia2, hits give low values 1.01 | S. cerevisiae deletion strains, locus YOR083W, strain WHI5, hits give low values 1.01 | S. cerevisiae deletion strains, locus YOR106W, strain vam3, hits give low values 0.987 | S. cerevisiae deletion strains, locus YOR231W, strain MKK1, hits give low values 0.964 | S. cerevisiae deletion strains, locus YOR265W, strain rbl2, hits give low values 0.999 | S. cerevisiae deletion strains, locus YOR270C, strain vph1, hits give low values 0.866 | S. cerevisiae deletion strains, locus YOR290C, strain snf2, hits give low values 1.02 | S. cerevisiae deletion strains, locus YOR316C, strain cot1, hits give low values 1.06 | S. cerevisiae deletion strains, locus YPL051W, strain arl3, hits give low values 0.987 | S. cerevisiae deletion strains, locus YPL055C, strain LGE1, hits give low values 1.1 | S. cerevisiae deletion strains, locus YPL078C, strain atp4, hits give low values 0.956 | S. cerevisiae deletion strains, locus YPL106C, strain sse1, hits give low values 1.04 | S. cerevisiae deletion strains, locus YPL240C, strain hsp82, hits give low values 0.994 | S. cerevisiae deletion strains, locus YPL241C, strain CIN2, hits give low values 1.04 | S. cerevisiae deletion strains, locus YPL256C, strain CLN2, hits give low values 1.1 | S. cerevisiae deletion strains, locus YPR119W, strain clb2, hits give low values 1.03 | S. cerevisiae deletion strains, locus YPR141C, strain kar3, hits give low values 0.94 | S. cerevisiae deletion strains, locus YPR163C, strain tif3, hits give low values 1.05 | S. cerevisiae deletion strains, strain wtn01, hits give low values 1.09 | S. cerevisiae strains, strain wild type, hits give low values 0.995

From PubChem BioAssay AID1159580 (chemical genetic matrix, 2015)
